Results reported in the supplement of paper PMC3334620.
Over roughly 33,000 sequences, “E-score (-0.5 to 0.5)” has its median near -0.011; the highest 2% begin near 0.28. Shown is part of a subset that was picked to be rich in the highest values.

These sequences were tested against T1, Gcr1 (UniProt P07261) (assay: PBM E-score (8-mer binding enrichment) (E-score (-0.5 to 0.5)); higher = stronger / more preferred TF binding). Conditions: protein concentration: 100 nM; construct: GST-full length.
T1 sequence: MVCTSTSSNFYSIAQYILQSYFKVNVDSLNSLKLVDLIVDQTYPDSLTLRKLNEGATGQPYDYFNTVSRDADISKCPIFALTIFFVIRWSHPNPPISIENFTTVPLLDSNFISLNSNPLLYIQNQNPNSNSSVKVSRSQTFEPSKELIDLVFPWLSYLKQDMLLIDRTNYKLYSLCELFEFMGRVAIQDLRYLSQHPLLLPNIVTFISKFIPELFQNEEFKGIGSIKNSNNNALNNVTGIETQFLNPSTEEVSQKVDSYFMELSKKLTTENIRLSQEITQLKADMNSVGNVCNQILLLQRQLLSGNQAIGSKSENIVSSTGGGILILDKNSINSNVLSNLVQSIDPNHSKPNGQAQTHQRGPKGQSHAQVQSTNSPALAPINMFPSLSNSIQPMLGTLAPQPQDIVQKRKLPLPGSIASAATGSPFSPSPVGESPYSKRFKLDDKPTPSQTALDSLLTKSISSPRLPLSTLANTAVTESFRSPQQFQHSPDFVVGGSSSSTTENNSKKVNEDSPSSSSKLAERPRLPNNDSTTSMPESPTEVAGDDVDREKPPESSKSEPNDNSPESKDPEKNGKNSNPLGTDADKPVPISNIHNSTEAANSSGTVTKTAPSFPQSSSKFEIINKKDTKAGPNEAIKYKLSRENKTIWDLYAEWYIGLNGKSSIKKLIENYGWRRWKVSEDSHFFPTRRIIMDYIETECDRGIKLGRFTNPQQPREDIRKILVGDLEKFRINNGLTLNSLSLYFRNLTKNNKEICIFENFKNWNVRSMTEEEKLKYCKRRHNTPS
Procedure, shortened: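 Universal all-10-mer Agilent arrays, double-stranded by primer extension on fresh or once-stripped slides, were probed with about 100-200 nM GST-tagged yeast transcription factors made by PURExpress. Fluorescent anti-GST detected bound protein, and masliner normalised the scans. E-scores from the Universal PBM Analysis Suite were given to each ungapped eight-base word pooled with its reverse complement.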

In order of falling “PBM E-score” value:
1. GGGCGCCC  0.459
2. AGACGCCG  0.421
3. TAGTGGAA  0.42
4. AAGTGGAA  0.41
5. AGGGTGCC  0.39
6. CGGGTGCC  0.377
7. CGGCGCCC  0.359
8. CTGGTGCC  0.352
9. CGACGCCG  0.349
10. AGACGCCT  0.327
11. CAACTTCC  0.321
12. GAGTGGAA  0.316
13. CCACTTCC  0.305
14. AGGAGTCC  0.303
15. AGACGCGC  0.289
16. TAGTGGCA  0.289
17. AGACGCCA  0.283
18. GAGGTGCC  0.281
19. AAGTGGTG  0.281
20. CGGAGTCC  0.281
21. CAGTGGAA  0.244
22. AAGTGGCA  0.238
23. GAGCGCCC  0.234
24. AGACGCAT  0.231
25. ATTTTTTG  0.228
26. ATGGTGCC  0.227
27. CTGGTGCA  0.216
28. AGACGCGA  0.214
29. GTCCGAAA  0.212
30. ACACGCCG  0.199
31. CGGCGCGC  0.193
32. AAGTGGTA  0.176
33. GCACTTCC  0.168
34. CGACGCCA  0.157
35. AAGGTGCC  0.144
36. AAGTGGAG  0.141
37. TAGCCCCA  0.139
38. AAGTGGAT  0.136
39. TGGTGGAA  0.124
40. CGGCGCCG  0.113
41. CAACTTCG  0.107
42. ACCAATAA  0.0976
43. GACACCTA  0.0961
44. CCACTTCG  0.0958
45. GCGATCCC  0.0838
46. CTGGTCAA  0.0775
47. CGGGTGCA  0.0724
48. AGGTAGTC  0.072
49. AGACGCAG  0.0695
50. CGTATGAC  0.0685
51. AACCGGGT  0.0617
52. GTCGCCTA  0.0571
53. AGTTATTC  0.0537
54. AGGGTGCG  0.0402
55. CGACGCGC  0.0401
56. AAGTGGTC  0.0307
57. AAGCAGGA  0.0293
58. GTCAAGGA  0.0238
59. GGTTTGAC  0.0178
60. AAGGTAAA  0.0141
61. CGCCGACG  0.0121
62. CTAGGGTC  0.00957
63. TCCCTACA  0.00308
64. ACCGTGGG  -0.00593
65. CGGAGTCA  -0.00995
66. CAGCTGGG  -0.0114
67. CTCTGTTC  -0.0161
68. GAGTGGAC  -0.0196
69. AGGAGTCA  -0.0283
70. AGAGGGGC  -0.044
71. GAGTGGCA  -0.0587
72. ACCAACCT  -0.0617
73. ACATTTGC  -0.0633
74. CAACTTCA  -0.0643
75. AGGAGTCG  -0.069
76. AGGGTGCA  -0.0715
77. CAGTCTAC  -0.0756
78. AAAGCGCG  -0.0766
79. ACACGCCT  -0.087
80. CGTGGTGA  -0.09
81. GAGTTTCA  -0.0957
82. CCACGCCG  -0.106
83. GGGTGGAA  -0.113
84. CACTGTAG  -0.115
85. CGGGTGTC  -0.116
86. GAGGTGCA  -0.125
87. GCCTTCGA  -0.126
88. AACACCGT  -0.132
89. AAGCGATC  -0.135
90. GGCTCGCA  -0.137
91. GGGCGCAC  -0.138
92. ACACGCCA  -0.163
93. CCTCAGAC  -0.19
94. TAAACCGA  -0.235
95. CGGAGTAC  -0.243
96. CAGGGAGG  -0.257
97. GATCTCAC  -0.257
